Records with an inconclusive call do not appear. Calls of active or inactive are those of the source. Unless noted, calls come from the whole dose curve; as a rule, active = well fitted curve in the direction sought with a large enough effect in the repeat runs; inconclusive = weak or mixed curves; inactive = no such curve, though single readings can be large; an effect the other way counts as inactive or inconclusive.
Test system: not listed separately
Experiment: qHTS assay to identify small molecule antagonists of the estrogen related receptor (ERR) signaling pathway (AID 1224819;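 note: luminescence from an ERR-driven luciferase reporter measured with One-Glo reagent; nearly all actives have a fitted effect of over 50% in size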)
Settings: ERR reporter cell line, luciferase inhibition; series mostly up to 46.1 µM
Method in brief: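 Seed ERR cells 2,000/well; rest 6 h at 37 C/5% CO2; pin compounds in DMSO; incubate 18 h at 37 C; add One-Glo; wait 30 min at room temperature; measure luminescence.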

SMILES | outcome
OCCN1CCN(CCCN2c3ccccc3Sc3ccc(Cl)cc32)CC1 | inactive
O=C(O)CCc1nc(-c2ccccc2)c(-c2ccccc2)o1 | inactive
CN1C(=O)c2ccccc2C1=O | inactive
O=C(CCc1ccc(O)cc1)c1c(O)cc(O)cc1O | inactive

Test system: not listed separately
Experiment: qHTS assay to identify small molecule agonists of the estrogen related receptor (ERR) signaling pathway (AID 1224820)
Settings: ERR reporter cell line, luciferase agonist mode; series mostly up to 46.1 µM
Method in brief: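 ERR reporter cells (NTP line) plated 2,000/well, incubated 6 h at 37 C/5% CO2, then pinned with compounds in DMSO and held 18 h at 37 C. One-Glo added; luminescence read after 30 min at room temperature.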

SMILES | outcome
OCCN1CCN(CCCN2c3ccccc3Sc3ccc(Cl)cc32)CC1 | inactive
O=C(O)CCc1nc(-c2ccccc2)c(-c2ccccc2)o1 | inactive
CN1C(=O)c2ccccc2C1=O | inactive
O=C(CCc1ccc(O)cc1)c1c(O)cc(O)cc1O | inactive
C[C@H]1c2cccc(O)c2C(O)=C2C(=O)[C@]3(O)C(O)=C(C(N)=O)C(=O)[C@@H](N(C)C)[C@@H]3[C@@H](O)[C@@H]21 | inactive

Test system: estrogen-related receptor alpha (ERRalpha) with PGC-1alpha coactivator, human
Experiment: qHTS assay to identify small molecule antagonists of the estrogen related receptor signaling pathway with the pleiotropic PPARgamma coactivator (PGC) (AID 1224821; calls by dose curve;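 note: lower luminescence signal means antagonism of PGC/ERR signalling; nearly all actives have a fitted effect of over 50% in size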)
Settings: ERR/PGC reporter cell line, luciferase, antagonist mode; series mostly up to 46.1 µM
Method in brief: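 Cells engineered for PGC/ERR signalling (line from NTP) were plated 6 h at 37 C/5% CO2, then exposed to DMSO-dissolved compound for 18 h at 37 C. Luciferase activity was read by One-Glo luminescence after 30 min at room temperature.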

SMILES | outcome
OCCN1CCN(CCCN2c3ccccc3Sc3ccc(Cl)cc32)CC1 | inactive
O=C(O)CCc1nc(-c2ccccc2)c(-c2ccccc2)o1 | inactive
CN1C(=O)c2ccccc2C1=O | inactive
O=C(CCc1ccc(O)cc1)c1c(O)cc(O)cc1O | inactive

Test system: not listed separately
Experiment: qHTS assay to identify small molecule antagonists of the estrogen related receptor signaling pathway with the pleiotropic PPARgamma coactivator (PGC) cell viability counter screen (AID 1224822;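 note: viability read after 17.5 h compound exposure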)
Settings: ERR/PGC reporter cell line viability counter screen; series mostly up to 46.1 µM
Method in brief: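 Cells: PGC/ERR, 2,000/well, 1536-well format. Pre-incubation 6 h, 37 C/5% CO2. Compound exposure 17.5 h, 37 C. Detection: CellTiter-Fluor, 30 min, fluorescence.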

SMILES | outcome
OCCN1CCN(CCCN2c3ccccc3Sc3ccc(Cl)cc32)CC1 | inactive
O=C(O)CCc1nc(-c2ccccc2)c(-c2ccccc2)o1 | inactive
CN1C(=O)c2ccccc2C1=O | inactive
O=C(CCc1ccc(O)cc1)c1c(O)cc(O)cc1O | inactive
Cc1ccc(Cl)c(Nc2ccccc2C(=O)O)c1Cl | inactive
CC(C)COCC(CN(Cc1ccccc1)c1ccccc1)N1CCCC1 (stereo not given) | inactive
C[C@H]1c2cccc(O)c2C(O)=C2C(=O)[C@]3(O)C(O)=C(C(N)=O)C(=O)[C@@H](N(C)C)[C@@H]3[C@@H](O)[C@@H]21 | inactive
